Results published in PubChem BioAssay (EPA / NIEHS).
Activity calls are given as the source filed them. Rule for the calls: active = hit-call score of the fitted dose curve at least 0.9, where 1 is the maximum; inactive = score below 0.9.

Experiments:
[1] = ATG_GLI_CIS: Attagene CIS-FACTORIAL HepG2 Assay for human Zinc Finger Protein GLI1 (AID 2282945); details: HepG2, Attagene cis-factorial reporter mRNA, GLI element; actives raise or lower the signal
Method in brief: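 Transiently transfected HepG2 cells report endogenous transcription factor activity via cis-element-driven reporter units. After 24 h compound exposure, reporter mRNA was measured by RT-PCR with capillary electrophoresis; bidirectional fitting against DMSO baseline.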

[2] = ATG_GRE_CIS: Attagene CIS-FACTORIAL HepG2 Assay for human Glucocorticoid Response Elements (GRE) (AID 2282947); details: HepG2 GRE cis-reporter, Attagene multiplex mRNA; actives raise or lower the signal
Method in brief: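 Endogenous transcription factor activity is read through cis-element reporter constructs transiently transfected into HepG2 cells. After 24 h treatment, labelled RT-PCR products are resolved by capillary electrophoresis; DMSO sets baseline for bidirectional curve fitting.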

[3] = ATG_ISRE_CIS: Attagene CIS-FACTORIAL HepG2 Assay for human Interferon Regulatory Factor 1 (IRF1) binding to an Interferon-Stimulated Response Element (ISRE) (AID 2282948); details: HepG2 ISRE cis-reporter (Attagene), mRNA transcription readout; actives raise or lower the signal
Method in brief: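 Cell-based cis-reporter assay; HepG2; 24 h exposure; reporter mRNA by RT-PCR plus capillary electrophoresis fluorescence; activity in either direction scored relative to DMSO.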

[4] = ATG_M_32_CIS: Attagene CIS-FACTORIAL HepG2 Assay for M32 Transcription Factor (Internal Marker) (AID 2282949); details: HepG2 Attagene cis-factorial M32 reporter, mRNA; actives raise or lower the signal;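 note: background control marker of the multiplexed CIS panel rather than a real target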
Method in brief: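 Internal background marker read-out: RT-PCR/capillary electrophoresis fluorescence of reporter transcripts from transiently transfected HepG2 cells after 24 h chemical exposure. Activity fitted bidirectionally relative to DMSO negative control.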

[5] = ATG_M_06_CIS: Attagene CIS-FACTORIAL HepG2 Assay for M06 Transcription Factor (Internal Marker) (AID 2282950); details: HepG2 Attagene CIS-FACTORIAL M06 internal marker reporter; actives raise or lower the signal
Method in brief: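 Steps: transfect HepG2 with multiplexed cis-element reporter constructs; dose chemical 24 h; extract RNA with DNase treatment; reverse-transcribe, PCR-amplify, 6-FAM label, HpaI digest; separate fragments by capillary electrophoresis. Activity fitted both directions versus DMSO.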

[6] = biological target: Hypoxia-inducible factor 1-alpha (Homo sapiens) (UniProt Q16665); assay: ATG_HIF1a_CIS: Attagene CIS-FACTORIAL HepG2 Assay for human Hypoxia Inducible Factor 1 (HIF1A) (AID 2282951); details: HepG2 Attagene cis-factorial HIF1a reporter transcription; actives raise or lower the signal
Method in brief: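 In this multiplexed cell assay, HepG2 cells bearing transfected cis reporters are dosed for 24 h and reporter mRNA is read by RT-PCR plus capillary electrophoresis; signal increases and decreases are both scored against DMSO.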

[7] = biological target: Hepatocyte nuclear factor 6 (Homo sapiens) (UniProt Q9UBC0); assay: ATG_HNF6_CIS: Attagene CIS-FACTORIAL HepG2 Assay for human Hepatocyte Nuclear Factor 6 (HNF6) (AID 2282952); details: HepG2 Attagene cis-factorial HNF6 reporter transcription; actives raise or lower the signal
Method in brief: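 Reporter mRNA induction or loss in HepG2 after 24 h exposure; transient cis-MRTU transfection; fragments quantified by capillary electrophoresis; bidirectional analysis, DMSO as negative control.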

[8] = ATG_MRE_CIS: Attagene CIS-FACTORIAL HepG2 Assay for human Metal Responsive Element (MRE) (AID 2282954); details: HepG2 MRE cis-reporter transcription, Attagene multiplex; actives raise or lower the signal
Method in brief: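 Fluorescent reporter fragments separated by capillary electrophoresis give mRNA induction for the MRE unit after 24 h treatment of transfected HepG2 cells. Endogenous transcription-factor activity is read; DMSO serves as negative control and baseline.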

[9] = ATG_PBREM_CIS: Attagene CIS-FACTORIAL HepG2 Assay for human Phenobarbital-responsive Enhancer Module (PBREM) (AID 2282955); details: HepG2 PBREM cis-reporter, Attagene multiplexed transcription; actives raise or lower the signal
Method in brief: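 After a 24 h incubation with test chemical, transfected HepG2 cells yield total RNA; reporter-specific RT-PCR products are fluorescently labelled, HpaI-digested and resolved by capillary electrophoresis against ROX size standards.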

[10] = biological target: Paired box protein Pax-6 (Homo sapiens) (UniProt P26367); assay: ATG_Pax6_CIS: Attagene CIS-FACTORIAL HepG2 Assay for human Paired Box 6 (PAX6) (AID 2282956); details: HepG2 CIS-FACTORIAL PAX6 reporter transcription, RNA readout; actives raise or lower the signal
Method in brief: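 Multiplexed cis-reporter HepG2 system; 24 h treatment; reporter mRNA read by RT-PCR/CE fluorescence; bidirectional fit vs DMSO.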

[11] = ATG_PXRE_CIS: Attagene CIS-FACTORIAL HepG2 Assay for human Pregnane X Receptor Element (PXRE) (AID 2282957); details: HepG2 Attagene CIS-FACTORIAL PXRE reporter, mRNA; actives raise or lower the signal
Method in brief: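 Transiently transfected HepG2 cells were dosed and incubated for 24 h. RNA was then isolated, DNase-treated, reverse-transcribed and reporter sequences amplified. Labeled, HpaI-digested fragments were quantified by capillary electrophoresis against DMSO.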

[12] = ATG_PPRE_CIS: Attagene CIS-FACTORIAL HepG2 Assay for human Peroxisome Proliferator-activated Response Element (PPRE) (AID 2282958); details: HepG2 PPRE cis-element reporter, Attagene transcription factor profiling; actives raise or lower the signal
Method in brief: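 Multiplexed reporter transcription units under cis-regulatory promoters were transfected into HepG2 cells to capture endogenous factor activity. A 24 h incubation preceded RNA isolation and fluorescent RT-PCR fragment analysis.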

[13] = ATG_RORE_CIS: Attagene CIS-FACTORIAL HepG2 Assay for human RAR-related Orphan Receptor Element (RORE) (AID 2282959); details: HepG2 Attagene cis-factorial RORE reporter, mRNA; actives raise or lower the signal
Method in brief: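 Fluorescence intensity of reporter-specific cDNA fragments, separated by capillary electrophoresis, gives the signal. Source: HepG2 liver cells transiently transfected with cis-element reporters and exposed 24 h; DMSO-normalized bidirectional fit.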

[14] = biological target: Transcription factor Sp1 (Homo sapiens) (UniProt P08047); assay: ATG_Sp1_CIS: Attagene CIS-FACTORIAL HepG2 Assay for human Specificity Protein 1 (Sp1) (AID 2282961); details: HepG2 Sp1 cis-reporter transcription, actives raise or lower the signal
Method in brief: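 Sp1-driven reporter mRNA, read as capillary electrophoresis fluorescence after RT-PCR, in transiently transfected HepG2 cells dosed for 24 h; signal change in either direction relative to DMSO.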

[15] = ATG_SREBP_CIS: Attagene CIS-FACTORIAL HepG2 Assay for human Sterol Regulatory Element Binding (SREBP) (AID 2282962); details: HepG2 Attagene cis-factorial SREBP reporter, mRNA; actives raise or lower the signal
Method in brief: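 mRNA induction of transfected cis-promoter reporters in HepG2 cells, 24 h post-dose. Detection: RT-PCR with 6-FAM-labelled products, HpaI digest, capillary electrophoresis. DMSO served as negative control and baseline.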

[16] = biological target: Signal transducer and activator of transcription 3 (Homo sapiens) (UniProt P40763); assay: ATG_STAT3_CIS: Attagene CIS-FACTORIAL HepG2 Assay for human Signal Transducer and Activator of Transcription 3 (STAT3) (AID 2282963); details: HepG2, Attagene cis-factorial STAT3 reporter transcription; actives raise or lower the signal
Method in brief: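 Values derive from bidirectional fits relative to DMSO of reporter mRNA levels, measured by RT-PCR with capillary electrophoresis, in HepG2 cells carrying transiently transfected cis-regulated reporter units and exposed 24 h.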

[17] = biological target: Heat shock factor protein 1 (Homo sapiens) (UniProt Q00613); assay: ATG_HSE_CIS: Attagene CIS-FACTORIAL HepG2 Assay for human Heat Shock Transcription Factor 1 (HSE) (AID 2282953); details: HepG2 HSE cis-reporter, Attagene RNA transcription; actives raise or lower the signal
Method in brief: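 Cells were transfected with cis-element-driven reporter constructs, dosed for 24 h, then total RNA was reverse-transcribed and reporter cDNA amplified, FAM-labelled and digested with HpaI. Fragments were resolved by capillary electrophoresis; gain or loss was fitted against DMSO.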

[18] = ATG_Sox_CIS: Attagene CIS-FACTORIAL HepG2 Assay for human SRY-box transcription factor (SOX) (AID 2282960); details: HepG2 Attagene cis-factorial SOX reporter, mRNA; actives raise or lower the signal
Method in brief: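 After 24 h of chemical treatment, transfected HepG2 reporter cells are lysed for total RNA. Transcript levels come from RT-PCR with labelled primer extension and capillary electrophoresis, analysed bidirectionally versus DMSO.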

[19] = ATG_TA_CIS: Attagene CIS-FACTORIAL HepG2 Assay for human TA Basal Promoter (AID 2282964); details: HepG2 Attagene CIS-factorial TA basal promoter reporter; actives raise or lower the signal
Method in brief: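 Steps: transfect HepG2 with MRTUs; dose 24 h; isolate RNA, DNase-treat, reverse-transcribe; PCR and FAM-label reporter cDNA; digest with HpaI 2h at 37 C; run capillary electrophoresis. Activity fitted both directions against DMSO.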

Measured: AC50

Chain of Signal transducer and activator of transcription 3 (Homo sapiens) (P40763 whole entry, looked up): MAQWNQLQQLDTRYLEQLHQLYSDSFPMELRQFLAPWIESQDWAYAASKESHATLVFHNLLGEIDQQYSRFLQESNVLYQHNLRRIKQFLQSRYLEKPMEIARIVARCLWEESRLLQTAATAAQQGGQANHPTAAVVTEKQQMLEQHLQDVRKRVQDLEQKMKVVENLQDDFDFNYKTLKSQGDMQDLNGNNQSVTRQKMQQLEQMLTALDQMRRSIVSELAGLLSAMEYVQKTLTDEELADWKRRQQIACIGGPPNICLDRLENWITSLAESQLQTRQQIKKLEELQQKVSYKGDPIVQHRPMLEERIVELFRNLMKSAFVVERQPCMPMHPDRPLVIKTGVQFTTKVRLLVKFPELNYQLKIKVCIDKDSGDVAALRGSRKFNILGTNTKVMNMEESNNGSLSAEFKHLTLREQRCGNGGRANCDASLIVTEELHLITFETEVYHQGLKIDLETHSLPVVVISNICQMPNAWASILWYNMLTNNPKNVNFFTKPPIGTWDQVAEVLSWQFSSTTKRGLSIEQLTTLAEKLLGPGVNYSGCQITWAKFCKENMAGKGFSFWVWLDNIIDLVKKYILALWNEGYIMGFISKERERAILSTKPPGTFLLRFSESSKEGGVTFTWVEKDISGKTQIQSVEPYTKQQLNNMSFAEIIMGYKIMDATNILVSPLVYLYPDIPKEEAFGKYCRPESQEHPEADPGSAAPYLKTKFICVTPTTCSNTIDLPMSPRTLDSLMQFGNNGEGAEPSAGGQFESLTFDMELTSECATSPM
Chain of Hepatocyte nuclear factor 6 (Homo sapiens) (Q9UBC0 whole entry, looked up, the tested form may be a part): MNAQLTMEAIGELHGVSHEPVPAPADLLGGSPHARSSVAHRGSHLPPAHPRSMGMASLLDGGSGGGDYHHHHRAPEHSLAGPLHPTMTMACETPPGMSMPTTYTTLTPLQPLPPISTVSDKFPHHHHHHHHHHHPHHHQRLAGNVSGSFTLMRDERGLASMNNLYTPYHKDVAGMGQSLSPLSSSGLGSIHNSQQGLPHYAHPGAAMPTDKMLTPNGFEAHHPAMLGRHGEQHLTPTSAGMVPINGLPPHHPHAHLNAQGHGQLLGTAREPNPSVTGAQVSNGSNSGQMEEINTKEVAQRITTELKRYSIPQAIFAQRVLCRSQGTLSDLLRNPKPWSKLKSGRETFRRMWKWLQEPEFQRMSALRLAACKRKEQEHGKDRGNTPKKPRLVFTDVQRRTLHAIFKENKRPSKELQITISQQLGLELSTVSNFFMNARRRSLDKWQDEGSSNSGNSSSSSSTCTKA
Chain of Hypoxia-inducible factor 1-alpha (Homo sapiens) (Q16665 whole entry, looked up): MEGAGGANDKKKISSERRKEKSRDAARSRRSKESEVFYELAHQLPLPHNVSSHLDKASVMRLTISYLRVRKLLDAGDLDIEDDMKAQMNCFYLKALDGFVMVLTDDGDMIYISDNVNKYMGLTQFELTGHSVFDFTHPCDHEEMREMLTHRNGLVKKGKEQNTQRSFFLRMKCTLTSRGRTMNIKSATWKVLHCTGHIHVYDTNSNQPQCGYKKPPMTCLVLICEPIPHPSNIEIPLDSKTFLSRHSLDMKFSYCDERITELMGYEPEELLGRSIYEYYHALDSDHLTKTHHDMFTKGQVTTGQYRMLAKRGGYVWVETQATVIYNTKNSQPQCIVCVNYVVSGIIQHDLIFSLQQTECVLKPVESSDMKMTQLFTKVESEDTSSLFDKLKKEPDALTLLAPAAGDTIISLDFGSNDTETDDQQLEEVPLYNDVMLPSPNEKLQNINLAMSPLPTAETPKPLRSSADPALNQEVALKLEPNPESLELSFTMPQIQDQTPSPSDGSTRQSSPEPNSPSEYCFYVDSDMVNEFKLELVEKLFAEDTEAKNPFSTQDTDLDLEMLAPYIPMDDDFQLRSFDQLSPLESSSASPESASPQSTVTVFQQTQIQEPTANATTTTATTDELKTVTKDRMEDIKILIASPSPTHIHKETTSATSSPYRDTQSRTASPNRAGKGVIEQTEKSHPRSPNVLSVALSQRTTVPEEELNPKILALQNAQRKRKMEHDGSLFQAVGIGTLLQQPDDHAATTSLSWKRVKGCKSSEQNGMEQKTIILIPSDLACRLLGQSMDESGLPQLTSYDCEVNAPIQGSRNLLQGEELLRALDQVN
Chain of Paired box protein Pax-6 (Homo sapiens) (P26367 whole entry, looked up): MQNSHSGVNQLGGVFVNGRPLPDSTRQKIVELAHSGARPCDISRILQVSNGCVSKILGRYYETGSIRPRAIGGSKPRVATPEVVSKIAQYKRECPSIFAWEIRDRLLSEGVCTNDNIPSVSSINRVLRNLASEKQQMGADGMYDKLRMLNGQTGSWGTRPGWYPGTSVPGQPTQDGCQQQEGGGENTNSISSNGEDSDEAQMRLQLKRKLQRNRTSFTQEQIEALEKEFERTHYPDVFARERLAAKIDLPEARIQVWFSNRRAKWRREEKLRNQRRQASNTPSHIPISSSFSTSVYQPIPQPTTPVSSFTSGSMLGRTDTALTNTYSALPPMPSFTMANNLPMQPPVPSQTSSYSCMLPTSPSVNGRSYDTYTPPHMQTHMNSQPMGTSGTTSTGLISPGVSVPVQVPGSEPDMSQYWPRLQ
Chain of Transcription factor Sp1 (Homo sapiens) (P08047 whole entry, looked up): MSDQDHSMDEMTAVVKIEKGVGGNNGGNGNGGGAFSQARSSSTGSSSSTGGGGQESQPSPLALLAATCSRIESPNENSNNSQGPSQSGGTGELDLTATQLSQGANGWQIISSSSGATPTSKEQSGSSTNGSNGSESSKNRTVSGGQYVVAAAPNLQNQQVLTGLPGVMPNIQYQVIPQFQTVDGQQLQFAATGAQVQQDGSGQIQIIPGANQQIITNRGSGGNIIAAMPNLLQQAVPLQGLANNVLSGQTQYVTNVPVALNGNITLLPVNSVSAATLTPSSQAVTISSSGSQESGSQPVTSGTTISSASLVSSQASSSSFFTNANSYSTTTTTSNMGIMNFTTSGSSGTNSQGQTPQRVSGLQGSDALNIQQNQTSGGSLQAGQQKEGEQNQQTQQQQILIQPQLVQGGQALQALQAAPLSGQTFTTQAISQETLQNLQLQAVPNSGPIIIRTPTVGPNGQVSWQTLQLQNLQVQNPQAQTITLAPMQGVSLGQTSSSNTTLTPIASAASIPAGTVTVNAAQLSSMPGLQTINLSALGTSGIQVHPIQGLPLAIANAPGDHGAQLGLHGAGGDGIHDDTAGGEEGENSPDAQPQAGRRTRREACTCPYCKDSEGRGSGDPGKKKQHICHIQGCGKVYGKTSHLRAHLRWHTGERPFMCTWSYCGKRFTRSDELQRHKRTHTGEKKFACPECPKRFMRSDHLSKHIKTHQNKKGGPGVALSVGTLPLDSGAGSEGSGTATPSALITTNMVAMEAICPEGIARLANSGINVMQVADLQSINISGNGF
Chain of Heat shock factor protein 1 (Homo sapiens) (Q00613 whole entry, looked up, the tested form may be a part): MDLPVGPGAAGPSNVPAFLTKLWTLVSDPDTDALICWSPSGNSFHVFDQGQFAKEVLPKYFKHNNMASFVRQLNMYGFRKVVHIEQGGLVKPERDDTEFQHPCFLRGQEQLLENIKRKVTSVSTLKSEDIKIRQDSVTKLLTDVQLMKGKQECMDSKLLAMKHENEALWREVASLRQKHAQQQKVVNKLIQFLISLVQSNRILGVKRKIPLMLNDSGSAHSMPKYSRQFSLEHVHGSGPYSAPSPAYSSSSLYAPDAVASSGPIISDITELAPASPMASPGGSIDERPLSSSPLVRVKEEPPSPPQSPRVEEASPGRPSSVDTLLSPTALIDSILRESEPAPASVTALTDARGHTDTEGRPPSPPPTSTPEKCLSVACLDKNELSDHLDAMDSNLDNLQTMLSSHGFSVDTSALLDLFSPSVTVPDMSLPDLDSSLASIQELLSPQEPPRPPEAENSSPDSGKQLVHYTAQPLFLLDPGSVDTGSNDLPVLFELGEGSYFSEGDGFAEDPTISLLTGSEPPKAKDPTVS

C[Si]1(C)O[Si](C)(C)O[Si](C)(C)O[Si](C)(C)O[Si](C)(C)O1
active: [11] 27.2 µM
not listed: [17] | [18] | [19]
inactive: all other assays above

Cn1cccc1
active: [14] 25.7 µM
not listed: [9] | [11] | [12]
inactive: all other assays above

CCCCCCCCCC(C)=O
not listed: [17]
inactive: all other assays above

CCCCC(=O)O
not listed: [9] | [12]
inactive: all other assays above
